Results filed as inconclusive are left out. Activity calls are given as the source filed them. Calls come from the whole dose curve; as a rule, active = well fitted inhibition curve with a large enough effect; inconclusive = small, poorly fitted or top-dose-only effect; inactive = flat fitted curve, though single readings scatter.

What all share (assay): qHTS profiling for inhibitors of Plasmodium falciparum proliferation (AID 504749); note: nearly all actives have a fitted effect of over 60% in size
Common to all, as to settings: P. falciparum in erythrocytes, SYBR Green DNA, 72 h; series mostly up to 28.7 µM
A general note: Quantitative high-throughput screening tests each substance at several concentrations.

The test system of experiment [1] is C2A. An outline of the steps:
(§1)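 Fluorescence of SYBR Green-bound parasite DNA, read at 485/535 nm, served as the growth measure. Infected erythrocytes were cultured with compound 72 h; artemisinin (0.29 uM) and DMSO wells defined the normalization range.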

The test system of experiment [2] is CP185. An outline of the steps:
as §1

Experiment [3] has as its system CP191. An outline of the steps: as §1
The test system of experiment [4] is CP192. Put shortly: as §1
The subject of experiment [5] is CP194. An outline of the steps: as §1
The subject of experiment [6] is CP201. An outline of the steps:
as §1

The subject of experiment [7] is CP203. An outline of the steps: as §1
Experiment [8] relates to CP211. An outline of the steps: as §1
Experiment [9] deals with CP215. An outline of the steps:
as §1

Experiment [10] relates to CP217. An outline of the steps:
as §1
Potency is the fitted concentration of half-maximal effect.

`CN=C(NC#N)NCCSCc1nc[nH]c1C`: the Potency entry in experiment [1], in experiment [2], in [3], in [4], in experiment [5] and in experiment [6] was “inactive” in each case. Moreover, the Potency result in experiment [7], in experiment [8], in [9] and in experiment [10] was “inactive” in each case.
Take `CC(C)NNC(=O)c1ccncc1`: the Potency entry in experiment [1], in experiment [2], in [4], in [5], in experiment [6] and in [7] was “inactive” in each case. Also, the Potency result in experiment [8] and in [9] was “inactive” throughout. Besides, the Potency in experiment [3] was 4.47 µM (active).
With `NC(=O)c1cn(Cc2c(F)cccc2F)nn1`, the Potency entry in experiment [1], in experiment [2], in [3], in experiment [4], in experiment [5] and in [6] was “inactive” in each case. For the same compound, the Potency result in experiment [7], in experiment [8], in experiment [9] and in [10] was “inactive” throughout.
Regarding `CCCCOCCOCCOCc1cc2c(cc1CCC)OCO2`, the Potency entry in experiment [1], in experiment [2], in experiment [3], in [4], in [5] and in experiment [6] was “inactive” in each case. Also, the Potency entry in experiment [7], in experiment [8], in experiment [9] and in experiment [10] was “inactive” in each case.
Regarding `C[C@]12CCC(=O)C=C1CC[C@@H]1[C@@H]2CC[C@@]2(C)[C@H]1CC[C@]2(O)C(=O)CO`, the Potency result in experiment [1], in experiment [2], in [3], in experiment [4], in experiment [5] and in experiment [6] was “inactive” throughout. Moreover, the Potency result in experiment [7], in experiment [8], in [9] and in [10] was “inactive” in each case.
With `CCN(Cc1ccncc1)C(=O)C(CO)c1ccccc1` (stereo not given), the Potency result in [1], in experiment [2], in experiment [3], in [4], in [5] and in [6] was “inactive” in each case. Also, the Potency entry in [7], in experiment [8], in [9] and in [10] was “inactive” each time.
Regarding `O=c1[nH]c(=O)n([C@H]2C[C@H](O)[C@@H](CO)O2)cc1Br`, the Potency result in experiment [1], in experiment [2], in experiment [3], in [4], in experiment [5] and in [6] was “inactive” throughout. Also, the Potency result in experiment [7], in experiment [8], in experiment [9] and in experiment [10] was “inactive” throughout.
Turning to `Cc1ccc(S(=O)(=O)NC(=O)NN2CCCCCC2)cc1`, the Potency entry in experiment [1], in experiment [2], in [3], in [4], in [5] and in experiment [6] was “inactive” throughout. Moreover, the Potency entry in experiment [7], in [8], in experiment [9] and in experiment [10] was “inactive” each time.
For the compound `CN1CCN(CC(=O)N2c3ccccc3C(=O)Nc3cccnc32)CC1`, the Potency entry in [1], in experiment [2], in experiment [3], in experiment [4], in experiment [5] and in experiment [6] was “inactive” throughout. The Potency entry in experiment [7], in experiment [8], in experiment [9] and in experiment [10] was “inactive” in each case.
For `CCN(CC)CCCN(c1ccccc1)C1Cc2ccccc2C1`, the Potency in experiment [1] is 11.2 µM (active); in experiment [2], 6.31 µM (active); in [3] it was 5.01 µM (active); in experiment [4] it was 10.7 µM (active); in experiment [5], 7.57 µM (active); in [6] it was 7.57 µM (active). Further, the Potency in [7] is 6.75 µM (active); in experiment [8], 12 µM (active); in experiment [9], 8.49 µM (active); in [10], 5.62 µM (active).
With `O=C(O)CN(CCN(CC(=O)O)CC(=O)O)CCN(CC(=O)O)CC(=O)O`, the Potency result in [1], in [2], in experiment [3], in [4], in experiment [5] and in experiment [6] was “inactive” each time. Further, the Potency result in experiment [7], in experiment [8], in experiment [9] and in [10] was “inactive” each time.
For the compound `CC(=O)Nc1nnc(S(N)(=O)=O)s1`, the Potency entry in experiment [1], in experiment [2], in experiment [3], in experiment [4], in [5] and in experiment [6] was “inactive” throughout. The Potency entry in [7], in [8], in [9] and in [10] was “inactive” each time.
Regarding `CCN1CCc2nc(N)oc2CC1`, the Potency result in experiment [1], in experiment [2], in experiment [3], in [4], in experiment [5] and in experiment [6] was “inactive” throughout. Further, the Potency entry in experiment [7], in experiment [8], in experiment [9] and in experiment [10] was “inactive” in each case.
Take `CCCCNc1c(C(=O)OCC)c(C)nc2c1cnn2CC`: the Potency result in experiment [1], in [2], in experiment [3], in experiment [4], in [5] and in experiment [6] was “inactive” throughout. The Potency result in experiment [7], in experiment [8], in experiment [9] and in experiment [10] was “inactive” each time.
For the compound `CC(=O)[C@@]1(O)CC[C@H]2[C@@H]3CCC4=CC(=O)CC[C@]4(C)[C@H]3CC[C@@]21C`, the Potency entry in experiment [1], in experiment [2], in [3], in experiment [4], in experiment [5] and in experiment [6] was “inactive” in each case. Besides, the Potency entry in experiment [7], in experiment [8], in experiment [9] and in experiment [10] was “inactive” in each case.
As to `CCCCNC(=O)NS(=O)(=O)c1ccc(C)cc1`, the Potency entry in [1], in [2], in [3], in experiment [4], in [5] and in experiment [6] was “inactive” throughout. Further, the Potency entry in [7], in [8], in [9] and in [10] was “inactive” in each case.
`CCOC(=O)C1=C(C)NC(C)=C(C(=O)OC)C1c1cccc([N+](=O)[O-])c1` (stereo not given): in experiment [1], the Potency entry was “inactive”.
In the case of `Nc1ncn([C@@H]2O[C@H](CO)[C@@H](O)[C@H]2O)c(=O)n1`, the Potency entry in experiment [1], in experiment [2], in [3], in [4], in [5] and in [6] was “inactive” throughout. The Potency entry in experiment [7], in [8], in experiment [9] and in experiment [10] was “inactive” in each case.
Regarding `Nc1nc(N)c2nc(-c3ccccc3)c(N)nc2n1`, the Potency entry in [1], in experiment [2], in experiment [3], in [4], in [5] and in [6] was “inactive” each time. For the same compound, the Potency entry in [7], in experiment [8], in experiment [9] and in experiment [10] was “inactive” in each case.
Turning to `COCC(=O)O[C@]1(CCN(C)CCCc2nc3ccccc3[nH]2)CCc2cc(F)ccc2[C@@H]1C(C)C`, the Potency was 0.562 µM (active) in experiment [1]; 4.47 µM (active) in experiment [2]; 4.47 µM (active) in experiment [3]; 5.36 µM (active) in experiment [4]; 6.01 µM (active) in experiment [5]; 8.49 µM (active) in [6]. The Potency in experiment [7] was 1.9 µM (active); in experiment [8] it was 4.26 µM (active); in [9], 4.26 µM (active); in experiment [10], 2.51 µM (active).
As to `Cc1cc(C)c(/C=C2\C(=O)Nc3ccccc32)[nH]1`, the Potency entry in experiment [1], in experiment [2], in experiment [3], in experiment [4], in experiment [5] and in [6] was “inactive” in each case. Further, the Potency entry in [7], in [8], in experiment [9] and in [10] was “inactive” in each case.

The record behind these values is PubChem BioAssay (NCATS).
